Laboratory results: PubChem BioAssay (NCATS)
Values joined by “and” are separate entries in the source; they are usually repeats but may differ in a detail not shown here. Equal values may be shown once. Results filed as inconclusive are left out. Active and inactive are the calls of the source. Unless noted, calls follow the shape of the dose curve; as a rule, active = well fitted curve in the direction sought with a large enough effect; inconclusive = small, poorly fitted or top-dose-only effect, or another doubt; inactive = no such curve, though single readings can be large; an effect the other way counts as inactive or inconclusive.

How the values were obtained:
[1] = Cell Viability - BJ (AID 421; calls by dose curve;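 also: potency is read from the fitted curve at half-maximal effect; cells exposed to compound for 40 hours at 37 °C before readout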); settings: BJ fibroblast viability, qHTS
Outline: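 Cytotoxicity as drop in intracellular ATP (CellTiter-Glo, 20 min RT) after 40 hr compound exposure of BJ fibroblasts at 37 °C. Titrations scaled between DMSO and 100 uM tamoxifen, Hill-fitted for AC50.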

[2] = Cell Viability - Jurkat (AID 426;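 active = dose-dependent loss of cell ATP signal giving a full or clear fitted curve, ranked by lower potency value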;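 also: potency is read from the fitted curve at half-maximal effect; cells exposed to compound for 40 hours at 37 °C before ATP read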); settings: qHTS
Outline: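 Luminescent ATP read-out (CellTiter-Glo, 20 min at room temperature) after 40 hr compound exposure at 37 °C of Jurkat E6-1 cells, 5000/well. Decreased ATP taken as cytotoxicity; AC50 from standard Hill equation.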

[3] = Cell Viability - Hek293 (AID 427;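 active = compounds whose dose-response curve shows a full or clear partial loss of cell viability, called from curve shape rather than a numeric limit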;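 also: potency is read from the fitted curve at half-maximal effect; cells exposed to compound for 40 hours at 37 °C before reading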); settings: qHTS
Outline: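 Luminescent ATP content (CellTiter-Glo, 20 min at room temperature) was measured after a 40 hr, 37 °C compound exposure of HEK293 cells. AC50 values came from Hill-equation fits of qHTS concentration-response data normalized to DMSO and 100 uM tamoxifen.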

[4] = Cell Viability - HepG2 (AID 433; calls by dose curve;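 also: potency is read from the fitted curve at half-maximal effect; potency for ATP loss meaning cytotoxicity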); settings: qHTS
Outline: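 Read-out is luciferase-based quantitation of cellular ATP as a measure of viable HepG2 cells after 40 h treatment at 37 °C. Signal decrease is scaled between DMSO-only and 100 uM tamoxifen controls, with AC50 fitted by the Hill equation.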

[5] = Cell Viability - SK-N-SH (AID 435; calls by dose curve; also: potency is read from the fitted curve at half-maximal effect); settings: SK-N-SH neuroblastoma cell viability qHTS
Outline: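 Luminescent ATP signal served as the viability read-out after 40 hours of compound treatment of human neuroblastoma SK-N-SH cells. Concentration-response data, scaled between DMSO and 100 uM tamoxifen, gave AC50 values by standard Hill modeling.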

[6] = Cell Viability - N2a (AID 540); settings: N2a mouse neuroblastoma cell viability; activity change, negative = cytotoxicity: at 92.2 µM (top of the series);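 also: plate controls were DMSO alone for no effect and tamoxifen control for full effect; nearly all actives have a fitted effect of over 45% in size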
Outline: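 N2a mouse neuroblastoma, 1500 cells/well, 5 hr settle; compound 40 hr, 37 °C; CellTiter-Glo 20 min RT; luminescence; Hill-fit AC50.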

[7] = Cell Viability - NIH 3T3 (AID 541); settings: NIH 3T3 cell viability, qHTS; activity change, negative = cytotoxicity: at 92.2 µM (top of the series);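 also: plate controls were DMSO alone for no effect and tamoxifen positive control for full effect; nearly all actives have a fitted effect of over 25% in size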
Outline: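 qHTS format; 40 hr compound exposure, 37 °C; CellTiter-Glo luminescence (cellular ATP) read-out after 20 min at RT. Decrease in ATP = cytotoxicity; AC50 from standard Hill fit.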

[8] = Cell Viability - HUV-EC-C (AID 542); also: nearly all actives have a fitted effect of over 35% in size; also: potency is read from the fitted curve at half-maximal effect; as to activity change, negative = cytotoxicity: % is scaled to controls: 0 for no effect and ±100 for the full control effect
Outline: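 Luminescent ATP read-out (CellTiter-Glo, 20 min room temperature) after 40 hr compound treatment of HUV-EC-C cells at 37 °C. Concentration-response data fitted with the standard Hill equation to give AC50; tamoxifen and doxorubicin served as positive controls.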

[9] = Cell Viability - H-4-II-E (AID 543); also: nearly all actives have a fitted effect of over 35% in size; also: potency is read from the fitted curve at half-maximal effect
Outline: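 qHTS, rat hepatoma H-4-II-E, 1500 cells/well; 40 hr compound exposure, 37 °C; CellTiter-Glo ATP luminescence after 20 min RT; AC50 by standard Hill fit.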

[10] = Cell Viability - SH-SY5Y (AID 544); settings: SH-SY5Y neuroblastoma cell viability; viability change, negative = cytotoxic: at 92.2 µM (top of the series); also: nearly all actives have a fitted effect of over 55% in size; also: potency is read from the fitted curve at half-maximal effect;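 as to viability change, negative = cytotoxic: 0% = DMSO alone and -100% = 100 µM tamoxifen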
Outline: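 SH-SY5Y, 1500 cells/well, 5 hr pre-incubation 37 °C; cpd 40 hr 37 °C; CellTiter-Glo 20 min RT; luminescence (ATP) read. qHTS concentration-response, Hill fit → AC50. Tamoxifen, doxorubicin as positive controls.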

[11] = Cell Viability - Renal Proximal Tubule (AID 545); settings: renal proximal tubule cells viability, primary cells of rat origin; activity change, negative = cytotoxicity: at 91.7 µM (top of the series); also: nearly all actives have a fitted effect of over 40% in size; also: potency is read from the fitted curve at half-maximal effect;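 as to activity change, negative = cytotoxicity: 0% = DMSO only and -100% = 100 µM tamoxifen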
Outline: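 Luminescent ATP signal (CellTiter-Glo) served as the viability read-out after 40 hr compound exposure of freshly isolated rat proximal tubule cells at 37 °C. Concentration-dependent ATP loss was fitted with the Hill equation to give AC50.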

[12] = Cell Viability - Mesenchymal (AID 546); settings: mesenchymal cells viability, qHTS; activity change, negative = cytotoxicity: at 91.7 µM (top of the series);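 also: cells exposed to compound for 40 hours before reading; 0% = DMSO only and -100% = 100 µM tamoxifen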
Outline: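 Human renal mesenchymal cells (glomerulus-derived), 1000 cells/well, 5 hr 37 °C pre-incubation; compound 40 hr, 37 °C; CellTiter-Glo, 20 min RT; luminescence; AC50 via Hill equation.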

[13] = molecular target: Mitogen-activated protein kinase 10 (Mus musculus) (UniProt Q61831); test: JNK3 AlphaScreen Assay (AID 530; active = well fitted curve in either direction with a large enough effect, not every such curve was filed as active;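 also: kinase came from lysate of stimulated human HepG2 cells; signal reports phosphorylation of biotinylated GST-cJun 1-79 at Ser73 with 10 µM ATP; % is scaled to controls: 0 for no effect and ±100 for the full control effect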)
Outline: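 HepG2 lysate (IL-1b/TNFa pre-activated) + biotin-GST-cJun 1-79 + anti-pSer73 cJun; cpd titration, 15 min RT; ATP 10 uM start; Tris pH 7.6, MgCl2, DTT, vanadate; beads in EDTA buffer; AlphaScreen.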

[14] = molecular target: Glucocorticoid receptor (Homo sapiens) (UniProt P04150); test: GR-GFP Redistribution (AID 450;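 active = compounds whose dose series gives a full or clear partial fitted curve of increased nuclear translocation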; also: potency is read from the fitted curve at half-maximal effect); settings: U2OS GR-GFP nuclear translocation, laser cytometry, 2 h
[15] = molecular target: Glucocorticoid receptor (Homo sapiens) (UniProt P04150); test: GR-EFC Redistribution (AID 451; calls by dose curve; also: potency is read from the fitted curve at half-maximal effect); settings: CHO-K1 GR-EFC translocation, beta-gal luminescence, 2 h
Outline: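 CHO-K1 cells expressing nuclear EA and GR-ED fragments of b-gal; compounds titrated up to 46 uM final, 2 h at 37 C. GR nuclear translocation read as complemented b-gal luminescence after 1 h RT detection.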

[16] = molecular target: Cytochrome P450 1A2 (Homo sapiens) (UniProt P05177); test: p450-cyp1a2 (AID 410; calls by dose curve; also: potency is read from the fitted curve at half-maximal effect)
Outline: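 20nM CYP1A2, 100uM Luciferin-ME (=Km), 100mM KPO4; cpd 10 min RT; +NADPH regen, 60 min RT; stop/detect 20 min; luminescence. Normalized to furafylline 57 uM = full inhibition.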

[17] = Stat Signaling Pathway (AID 446; active = well fitted curve in either direction with a large enough effect, not every such curve was filed as active;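 also: ME-180 cervical cancer cells given 40 pM IL-6 alongside compound; SIE-controlled beta-lactamase reporter measured as 460/530 nm FRET emission ratio; % is scaled to controls: 0 for no effect and ±100 for the full control effect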)
Outline: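 FRET read-out (405 nm excitation, 460/530 nm emission) of a beta-lactamase reporter under a STAT-inducible element in ME-180 cervical carcinoma cells. Cells with compound receive 40 pM IL-6 for 5 h. Values are normalised to AC90 stimulation and AC90 JAK-inhibitor controls.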

Chain of Cytochrome P450 1A2 (Homo sapiens) (P05177 whole entry, looked up): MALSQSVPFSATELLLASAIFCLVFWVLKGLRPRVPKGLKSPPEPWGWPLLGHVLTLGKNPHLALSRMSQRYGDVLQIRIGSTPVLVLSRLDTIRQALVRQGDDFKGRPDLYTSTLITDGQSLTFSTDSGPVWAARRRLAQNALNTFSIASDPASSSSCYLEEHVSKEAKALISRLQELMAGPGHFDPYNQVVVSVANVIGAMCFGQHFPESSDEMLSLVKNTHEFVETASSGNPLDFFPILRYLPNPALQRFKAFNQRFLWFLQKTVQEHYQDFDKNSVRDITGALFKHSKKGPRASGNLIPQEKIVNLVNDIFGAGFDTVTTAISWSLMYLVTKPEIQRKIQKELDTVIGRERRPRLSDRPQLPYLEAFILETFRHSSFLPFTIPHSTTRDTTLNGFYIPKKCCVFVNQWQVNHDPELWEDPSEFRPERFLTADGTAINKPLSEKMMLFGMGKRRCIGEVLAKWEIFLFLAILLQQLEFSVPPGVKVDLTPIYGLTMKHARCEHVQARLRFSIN
Chain of Glucocorticoid receptor (Homo sapiens) (P04150 whole entry, looked up, the tested form may be a part): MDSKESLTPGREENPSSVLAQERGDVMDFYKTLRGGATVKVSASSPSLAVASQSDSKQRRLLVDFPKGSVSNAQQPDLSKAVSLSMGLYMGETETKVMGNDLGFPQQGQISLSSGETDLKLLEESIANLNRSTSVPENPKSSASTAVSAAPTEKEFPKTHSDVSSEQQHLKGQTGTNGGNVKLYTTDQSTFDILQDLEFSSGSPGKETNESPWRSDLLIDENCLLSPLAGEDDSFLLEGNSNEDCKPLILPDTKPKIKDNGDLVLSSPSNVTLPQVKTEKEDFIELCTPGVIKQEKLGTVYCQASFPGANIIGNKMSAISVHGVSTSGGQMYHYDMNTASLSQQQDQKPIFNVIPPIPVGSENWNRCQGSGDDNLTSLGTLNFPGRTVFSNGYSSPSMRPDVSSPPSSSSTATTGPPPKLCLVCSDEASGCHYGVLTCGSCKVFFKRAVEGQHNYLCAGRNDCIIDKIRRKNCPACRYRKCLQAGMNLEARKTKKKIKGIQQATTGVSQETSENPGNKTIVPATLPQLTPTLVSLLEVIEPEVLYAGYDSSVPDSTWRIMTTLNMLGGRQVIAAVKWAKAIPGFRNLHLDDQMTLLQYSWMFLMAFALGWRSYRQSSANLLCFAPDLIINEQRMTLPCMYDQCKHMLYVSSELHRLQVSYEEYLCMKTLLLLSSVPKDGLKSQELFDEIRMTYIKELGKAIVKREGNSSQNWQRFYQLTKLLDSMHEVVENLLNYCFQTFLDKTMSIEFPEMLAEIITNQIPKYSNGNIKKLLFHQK

Cc1ccc(O)cc1
inactive: Potency [1] > 92 µM | Potency [2] > 92 µM | Potency [3] > 92 µM | Potency [4] > 92 µM | Potency [5] > 92 µM | Potency [6] | activity change, negative = cytotoxicity [7] -11.4% | Potency [8] | Potency [9] | Potency [10] | Potency [11] | Potency [12]

Nc1cccc2c(N)cccc12
inactive: Potency [1] > 92 µM | Potency [2] > 92 µM | Potency [3] > 92 µM | Potency [4] > 92 µM | Potency [5] > 92 µM | outcome [13] | Potency [6] | Potency [8] | Potency [9] | Potency [11] | Potency [12]

CCCCC(CC)COC(=O)c1ccccc1C(=O)O (stereo unspecified)
inactive: Potency [1] > 92 µM | Potency [2] > 92 µM | Potency [3] > 92 µM | Potency [4] > 92 µM | Potency [5] > 92 µM | outcome [13] | Potency [6] | activity change, negative = cytotoxicity [7] 10.8% | Potency [8] | Potency [9] | Potency [10] | Potency [11] | Potency [12]

Clc1ccc2c(c1)N=C(N1CCNCC1)c1ccccc1N2
inactive: Potency [14] > 46 µM | Potency [15] > 46 µM | outcome [13]

Oc1ccccc1
inactive: Potency [1] > 92 µM | Potency [2] > 92 µM | Potency [3] > 92 µM | Potency [4] > 92 µM | Potency [5] > 92 µM | outcome [13] | Potency [6] | activity change, negative = cytotoxicity [7] -17.5% | Potency [8] | Potency [9] | Potency [10] | Potency [11] | Potency [12]

O=C(c1ccccc1)c1ccccc1
inactive: Potency [1] > 92 µM | Potency [2] > 92 µM | Potency [3] > 92 µM | Potency [4] > 92 µM | Potency [5] > 92 µM | outcome [13] | Potency [6] | activity change, negative = cytotoxicity [7] -23.6% | Potency [8] | Potency [9] | Potency [10] | Potency [11] | Potency [12]

Nc1c2ccccc2nc2ccccc12
inactive: outcome [13]
active: Potency [2] 31.9 µM | Potency [5] 40.5 µM | activity change, negative = cytotoxicity [6] -89.3% | activity change, negative = cytotoxicity [7] -137% | Potency [8] 15.8 µM | Potency [9] 15.8 µM | Potency [10] 7.94 µM | Potency [11] 31.6 µM

O=C(Oc1ccccc1)c1ccccc1O
inactive: Potency [1] > 92 µM | Potency [2] > 92 µM | Potency [3] > 92 µM | Potency [4] > 92 µM | Potency [5] > 92 µM | outcome [13] | Potency [6] | Potency [8] | Potency [9] | Potency [10] | Potency [11] | Potency [12]

COc1cc(C=O)ccc1O
inactive: Potency [1] > 92 µM | Potency [2] > 92 µM | Potency [3] > 92 µM | Potency [4] > 92 µM | Potency [5] > 92 µM | outcome [13] | Potency [6] | activity change, negative = cytotoxicity [7] -22.1% | Potency [8] | Potency [9] | Potency [10] | Potency [11] | Potency [12]

CC(C)(c1ccc(O)cc1)c1ccc(O)cc1
inactive: Potency [1] > 92 µM | Potency [2] > 92 µM | Potency [3] > 92 µM | Potency [4] > 92 µM | Potency [5] > 92 µM | outcome [13] | Potency [6] | activity change, negative = cytotoxicity [7] -22.2% and -23.1% | Potency [8] | Potency [9] | Potency [10] | Potency [11] | Potency [12]

CC(C)N(CCC(=O)c1ccc2ccccc2c1)Cc1ccccc1
active: Potency [16] 3.98 µM and 2.51 µM
inactive: Potency [14] > 46 µM | Potency [15] > 46 µM | outcome [13]

CC(C)(C)c1ccc(O)c(O)c1
inactive: Potency [1] > 92 µM | Potency [4] > 92 µM | outcome [13]
active: Potency [2] 49.4 µM | Potency [5] 54.4 µM | activity change, negative = cytotoxicity [7] -146% | Potency [10] 12.6 µM | activity change, negative = cytotoxicity [11] -98.1% | activity change, negative = cytotoxicity [12] -100%

c1ccc2occc2c1
inactive: Potency [1] > 92 µM | Potency [2] > 92 µM | Potency [3] > 92 µM | Potency [4] > 92 µM | Potency [5] > 92 µM | outcome [13] | Potency [6] | activity change, negative = cytotoxicity [7] -5.88% | Potency [8] | Potency [9] | Potency [10] | Potency [11] | Potency [12]

O=C(NO)c1ccccc1
inactive: Potency [1] > 92 µM | Potency [3] > 92 µM | Potency [4] > 92 µM | Potency [5] > 92 µM | outcome [13] | Potency [6] | Potency [8] | Potency [9] | Potency [10] | Potency [11] | Potency [12]

C1=CC2C3C=CC(C3)C2C1 (stereo unspecified)
inactive: Potency [1] > 92 µM | Potency [2] > 92 µM | Potency [3] > 92 µM | Potency [4] > 92 µM | Potency [5] > 92 µM | outcome [13] | Potency [6] | Potency [8] | Potency [9] | Potency [10] | Potency [11] | Potency [12]

CCCC(=O)c1cc(O)c(O)cc1O
active: viability change, negative = cytotoxic [10] -93.1%
inactive: Potency [1] > 92 µM | Potency [3] > 92 µM | Potency [4] > 92 µM | outcome [13] | Potency [8] | Potency [9] | Potency [11]

Cn1cnc2c(NCc3ccccc3)nc(NCCO)nc21
inactive: outcome [17] | Potency [14] > 46 µM | Potency [15] > 46 µM
active: Potency [16] 7.94 µM and 5.01 µM

Cc1cc(C(C)(C)C)c(O)c(C(C)(C)C)c1
inactive: Potency [1] > 92 µM | Potency [2] > 92 µM | Potency [3] > 92 µM | Potency [4] > 92 µM | Potency [5] > 92 µM | Potency [6] | activity change, negative = cytotoxicity [7] 2.09% | Potency [8] | Potency [9] | Potency [10] | Potency [11] | Potency [12]

NCC(=O)O
inactive: Potency [14] > 46 µM | Potency [15] > 46 µM | outcome [13]

CC(C)C(C)(C)C(C)(C)C(C)(C)S
inactive: Potency [1] > 92 µM | Potency [2] > 92 µM | Potency [3] > 92 µM | Potency [4] > 92 µM | Potency [5] > 92 µM | outcome [13] | Potency [6] | activity change, negative = cytotoxicity [7] -18.6% | Potency [8] | Potency [9] | Potency [10] | Potency [11] | Potency [12]
